Experimental findings from PubChem BioAssay AID977607 (Broad Institute, 2014) are described below.

SMILES strings stand for the structures. Screen size: about 1,500 compounds; about 460 (31%) were called active. About 1% were inconclusive and are not listed. The list is a sample of the results. Measured potencies and affinities stand elsewhere. A number with no mark means an inactive call.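 How the source made its calls: active means curve reaches 40% activation over neutral controls at an AC40 no higher than the top valid tested concentration; inconclusive means no clear call, values can overlap the other calls; inactive means signal moving opposite to the expected increase, and the rest.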

A short description of this test: activators of glucose-dependent insulin secretion, dose response, cell-based, INS-1E, Gaussia luciferase, luminescence, cherry-pick, set 2 (AID 977607).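 Further: 0% = median of the plate neutral control wells.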 Particulars: INS-1E GLuc insulin secretion reporter, 2-3 h, stronger effect = higher value; at 35 µM, 100% = signal doubled over neutral wells unless noted.
On to `COc1ccc(S(=O)(=O)N2CCc3ccccc32)cc1C(=O)Nc1cccnc1`, for which the max activation is -10.3% [at 3.8 µM, 100% = signal doubled over neutral wells]. Consider `O=S(=O)(c1ccc(Cl)nc1)N1CCc2ccccc21`, for which the max activation was -28.1%.

Take `COc1cc(C(=O)O)ccc1OCc1ccccc1`: the max activation is -15.4% [at 0.42 µM, 100% = signal doubled over neutral wells]. Next, `CCc1ccc(N(C2C=CS(=O)(=O)C2)S(=O)(=O)c2ccccc2)cc1` (stereo unspecified): -8.85% [at 0.015 µM, 100% = signal doubled over neutral wells]; `CCCc1nnc2c(N(C)S(=O)(=O)c3ccc(C)cc3)nc3ccccc3n12`: -17% [at 0.005 µM, 100% = signal doubled over neutral wells]. On to `COc1ccc(Nc2c3c(nc4ccccc24)CCC3)cc1`, for which the max activation was -16.4% [at 0.046 µM, 100% = signal doubled over neutral wells]. As for `c1csc(CNc2nc(Oc3ccncc3)c3sccc3n2)c1`, the max activation was -17.1% [at 0.0016 µM, 100% = signal doubled over neutral wells]. Next, `CN1CCCCC(NC(=O)c2ccccc2)C1=O` (stereo unspecified): -13.5% [at 0.42 µM, 100% = signal doubled over neutral wells]. `COc1ccc(S(=O)(=O)Nc2ccc3c(c2)OCO3)cc1OC`: the max activation is -21.1%. For `Cc1cccc(C)c1-n1nnnc1C1(C)CCC(=O)N1Cc1cccs1` (stereo unspecified), the max activation is 25.2%. On to `CCOc1cc(CNc2cccc3[nH]c(C)nc23)ccc1OC`, for which the max activation is -11.6% [at 0.0016 µM, 100% = signal doubled over neutral wells]. Consider `CCN(CC)C(=O)Cn1cc(C(=O)C(=O)N2CCN(Cc3ccccc3)CC2)c2ccccc21`, for which the max activation was -19.3%. Take `CC(=O)N1CCN(c2nnc(-c3ccc(C)cc3)c3ccccc23)CC1`: the max activation was -19.3% [at 3.8 µM, 100% = signal doubled over neutral wells].

Turning to `Cc1ncc(N=Nc2ccc(F)cc2)c(-c2ccc(Cl)cc2)n1`, the max activation was 105%. With `CC(=O)Nc1nc(NCc2ccccc2Cl)n(-c2ccccc2)n1`, the max activation is -19.9% [at 0.135 µM, 100% = signal doubled over neutral wells]. The figure for `COc1ccc(CCNC(=O)CCn2c(=O)c3cccn3c3cccnc32)cc1OC` is 27.2% [at 11 µM, 100% = signal doubled over neutral wells]; for `Cc1cc(=O)n(Cc2ccccc2)c2ccccc12` it is 22.3%; for `CCCn1c(O)c(N=NC(=O)c2cccnc2)c2cc(Br)ccc21` it is -23%.

In the case of `COc1ccc(N/C=C/C(=O)c2ccc(Cl)cc2)cc1`, the max activation is -21.2% [at 0.42 µM, 100% = signal doubled over neutral wells]. In the case of `Cc1ccc(S(=O)(=O)Nc2nc(C)cc(NN)n2)cc1`, the max activation was -19.8% [at 0.015 µM, 100% = signal doubled over neutral wells]. For `Cc1c(C)c2c(OCC(=O)O)cc3c(c2oc1=O)CCC(C)(C)O3`, the max activation was -24.4% [at 0.135 µM, 100% = signal doubled over neutral wells].

For `COc1cc2c(cc1OC)C(Cc1ccc(O)cc1)NCC2` (stereo unspecified), the max activation is 24.7% [at 0.0016 µM, 100% = signal doubled over neutral wells]. In the case of `COc1cc2c(cc1OC)C(Cc1ccc(O)cc1)N(C)CC2` (stereo unspecified), the max activation was -15.9% [at 0.0016 µM, 100% = signal doubled over neutral wells]. The figure for `O=C(NCCC1CCCCN1S(=O)(=O)c1ccc(F)cc1)C(=O)NCc1cccnc1` (stereo unspecified) is -23.5% [at 1.2 µM, 100% = signal doubled over neutral wells].

On to `COc1ccc2oc(-c3ccncc3)cc(=O)c2c1`, for which the max activation is 16.4%.

In the case of `COc1ccc(C(=O)Cc2cc3cccc(OC)c3oc2=O)cc1`, the max activation is -21.5% [at 0.0016 µM, 100% = signal doubled over neutral wells]. Regarding `O=C(NCc1ccccn1)c1ccccc1OCc1ccc(Cl)cc1Cl`, the max activation is -25.4%.

Take `COc1ccc2oc(=O)c(C(=O)NCc3ccccn3)cc2c1`: the max activation is -9.33% [at 1.2 µM, 100% = signal doubled over neutral wells]. On to `COc1ccc(Cc2nnc(-c3ccccc3)o2)cc1`, for which the max activation is 24.7% [at 0.42 µM, 100% = signal doubled over neutral wells]. For `COc1cc(CN(C)c2ccc(S(=O)(=O)N3CCCC3)cn2)ccc1OC(F)F`, the max activation was -33.3% [at 11 µM, 100% = signal doubled over neutral wells]. The figure for `CCN1CCN(CC(=O)Nc2ccc(C(C)=O)cc2)CC1` is -17% [at 1.2 µM, 100% = signal doubled over neutral wells]; for `O=C(NC(=S)Nc1cccc2[nH]ncc12)c1ccccc1` it is -16.1% [at 1.2 µM, 100% = signal doubled over neutral wells]. Consider `COc1ccc(C(=O)/C=C2/c3ccccc3CC(C)(C)N2C)cc1OC`, for which the max activation was -35.3% [at 1.2 µM, 100% = signal doubled over neutral wells].

On to `COc1ccc(C(=O)c2sc(Nc3ccccc3)nc2N)cc1OC`, for which the max activation was 39.1% [at 3.8 µM, 100% = signal doubled over neutral wells]. Next, `CC(C)COC(=O)N1C[C@H](O)C[C@H]1C(=O)Nc1ccc(Cl)cc1`: -12.6% [at 0.015 µM, 100% = signal doubled over neutral wells]; `Cc1ccc(-c2nc3c(=O)n(C)c4ccccc4c3o2)cc1`: 27.7% [at 0.42 µM, 100% = signal doubled over neutral wells].
